The record followed here is PubChem BioAssay AID2071 (Sanford-Burnham Center for Chemical Genomics, 2009).

About 1,700 (0.61%) of roughly 280,000 compounds were called active. No stated cut-off is given here; in the data, active means inhibition mostly above about 24% (no sharp cut-off); inactive means mostly below about 32%. For the sample, actives were picked, then their nearest neighbours and some compounds at random.

The assay in a line: NALP1 inflammasome inhibitors in reconstituted yeast, colorimetric, S. cerevisiae, triplicate retest (AID 2071). The conditions noted are these: S. cerevisiae NALP1/ASC/caspase-1 growth, X-gal OD620, 72 h, stronger effect = higher value.

As usually defined, the inhibition is the drop in the measured response relative to a control, in per cent. As for `COC(=O)c1ccc2c(C(C)(C)O)c(C(C)(C)O)[nH]c2c1`, under “at 10 µM unless noted”, the inhibition is 2.7% (inactive).

As to `O=C(Nc1cccc(Cl)c1Cl)c1ccccc1NC(=O)C1CC=CCC1C(=O)O` (stereo not given), where the note is “at 10 µM unless noted”, the inhibition is 11% (inactive).

For `CCCN1C2CCCC1CC(NC(=O)NC13CC4CC(CC(C4)C1)C3)C2` (stereo not given), the inhibition (at 10 µM unless noted) was 13.5% (inactive).

Regarding `COc1cccc(C(C(=O)NC2CCCC2)N(C(=O)c2ccco2)c2cccc(C(C)=O)c2)c1OC` (stereo not given), the inhibition (at 10 µM unless noted) is 24.9% (inactive).

On to `CCCn1c(CCNc2nc(-c3ccc(OC)cc3)cs2)nc2ccccc21`, for which the inhibition (at 10 µM unless noted) was -2.4% (inactive).

Take `O=C(CSc1ncnc2c1nnn2Cc1ccc(F)cc1)NC1CCCC1`: the inhibition (at 10 µM unless noted) was 23.4% (active).

Regarding `O=C(CSc1ncnc2c1oc1ccccc12)NC1CCCC1`, the inhibition (at 10 µM unless noted) was 15.8% (inactive).

`O=C(Cc1ccc(F)cc1)NC1CCCC1`: the inhibition (at 10 µM unless noted) is 9.3% (inactive).

On to `COc1ccc(-c2cc(C(=O)N(C)Cc3ccc(OC)c(OC)c3OC)c3ccccc3n2)cc1OC`, for which, under “at 10 µM unless noted”, the inhibition is 19% (inactive).

Consider `Cc1nnc(NC2=NCCCCC2)o1`, for which the inhibition (at 10 µM unless noted) was 37.9% (active).

For the compound `Cn1cccc1C(=O)N1CCc2ccccc2C1`, where the note is “at 10 µM unless noted”, the inhibition is 19.1% (inactive).

With `CCC(C)c1ccc(NC(=S)N2CCCC2)cc1` (stereo not given), the inhibition (at 10 µM unless noted) is -2.6% (inactive).

Take `COC(=O)c1ccc(COc2ccc(/C=C/C(=O)c3ccc(OC)c(CSCC(=O)O)c3)cc2OC)cc1`: the inhibition (at 10 µM unless noted) is 34.2% (active).

As for `COc1ccc(C(=O)/C=C/c2ccc(-c3ccccc3)cc2)cc1CSCC(=O)O`, the inhibition (at 10 µM unless noted) is 3% (inactive).

Turning to `COc1cc(/C=N/O)ccc1OCc1ccc([N+](=O)[O-])cc1`, where the note is “at 10 µM unless noted”, the inhibition was 12.2% (inactive).

Consider `CC(=O)Nc1ccc(N2C(=O)CC(Sc3nccc(C)n3)C2=O)cc1` (stereo not given), for which the inhibition (at 10 µM unless noted) was -0.3% (inactive).

Take `Cn1c(NC(=O)c2ccccc2)nc2ccccc21`: the inhibition (at 10 µM unless noted) was 7.4% (inactive).

For the compound `CCc1ccc(S(=O)(=O)N/N=C\c2ccc([N+](=O)[O-])o2)cc1`, under “at 10 µM unless noted”, the inhibition is 9.4% (inactive).

For `Cc1ccc(C(C[N+](=O)[O-])c2c(C)cc3ccccn23)cc1` (stereo not given), where the note is “at 10 µM unless noted”, the inhibition is 98.9% (active).

In the case of `Cc1cc2ccccn2c1C(=O)c1cccc(F)c1`, the inhibition (at 10 µM unless noted) is 17.6% (inactive).

Consider `CCC1=Nc2cc(C(=O)NCCCN3CCOCC3)ccc2Sc2ccc(Br)cc21`, for which the inhibition (at 10 µM unless noted) is 7.2% (inactive).

`CCc1ccc(CN(C)C(=O)C2CCC(=O)N(Cc3cccc(OC)c3)C2)nc1` (stereo not given): the inhibition (at 10 µM unless noted) is 9.6% (inactive).

As to `Cc1oc2cc3oc(=O)ccc3cc2c1C`, the inhibition (at 10 µM unless noted) is 8.6% (inactive).

With `CN(C)CCCN(C(=O)COc1ccccc1)c1nc2c(Cl)cccc2s1`, the inhibition (at 10 µM unless noted) is 3.9% (inactive).

Regarding `COc1cccc2sc(N(CCCN(C)C)C(=O)CCS(=O)(=O)c3ccccc3)nc12`, under “at 10 µM unless noted”, the inhibition was 14.3% (inactive).

For the compound `Cc1cccc2sc(N(CCCN(C)C)C(=O)CCS(=O)(=O)c3ccccc3)nc12`, the inhibition is 78.1% (active) (at 10 µM) and 99.3% (triplicate retest, at 20 µM).

Turning to `CC(C)CCNC(=O)c1ccc2c(Cl)c3c(nc2c1)CCC3`, the inhibition (at 10 µM unless noted) is 16.8% (inactive).

`Cc1ccc(N(Cc2cc(=O)[nH]c3ccccc23)C(=O)CCl)cc1`: the inhibition (at 10 µM unless noted) is 17.4% (inactive).

In the case of `O=C(CC(=O)Nc1ccc(Cl)c(Cl)c1)N/N=C/c1ccc(O)cc1`, the inhibition (at 10 µM unless noted) is 21.7% (inactive).

As to `Cc1ccc(NC(=O)C/C(N)=N/O)cc1Cl`, the inhibition (at 10 µM unless noted) was -8.9% (inactive).

For `O=C(CC(O)(C(F)(F)F)C(F)(F)F)Nc1ccc(Cl)c(Cl)c1`, the inhibition is, setting by setting: (at 10 µM) 78.5% (active); (triplicate retest, at 20 µM) 110%.

As for `COc1ccc(C(=O)C2CCCN(C(=O)c3cc(C)on3)C2)cc1F` (stereo not given), the inhibition (at 10 µM unless noted) was 4% (inactive).

In the case of `Cc1ccc(/C=N/NC(=O)c2cc3ccccc3cc2O)o1`, the inhibition (at 10 µM unless noted) is -11.5% (inactive).

Regarding `CC(=O)N(C)c1ccc(NC(=O)Nc2cccc3ccccc23)cc1`, the inhibition (at 10 µM unless noted) was 15.8% (inactive).

Take `CCOc1cc(/C=C/c2nc3ccccc3c(=O)[nH]2)cc(Br)c1OC`: the inhibition (at 10 µM unless noted) is 8.1% (inactive).

Consider `COc1ccc2oc(=O)c(C(=O)N3CCN(c4ccccc4F)CC3)cc2c1`, for which the inhibition (at 10 µM unless noted) is 0.6% (inactive).

With `O=C(c1ccc(CN2CCOCC2)cc1)N1CCN(c2ccccc2F)CC1`, for the setting “at 10 µM unless noted”, the inhibition is 6.8% (inactive).

As to `O=C(c1cccc2ccccc12)N1CCN(c2ccccc2F)CC1`, under “at 10 µM unless noted”, the inhibition was 41.1% (active).

Consider `COc1ccccc1CNC(=O)[C@@H]1CCCN1C(=O)[C@@H]1Cc2ccccc2CN1C(=O)OC(C)(C)C`, for which, for the setting “at 10 µM unless noted”, the inhibition is -18.4% (inactive).

As to `COc1ccc(NC(=S)SC)cc1OC`, the inhibition is 73.8% (active) (at 10 µM) and 94.6% (triplicate retest, at 20 µM).

On to `COc1ccc(NS(=O)(=O)c2ccc(NC(C)=O)cc2)cc1OC`, for which, for the setting “at 10 µM unless noted”, the inhibition is 26.3% (inactive).

Take `COc1ccc(NC(=O)CNC(=O)Cc2ccccc2)cc1OC`: the inhibition (at 10 µM unless noted) was -89.6% (inactive).

With `Cc1cc(NC(=O)CCN2CCN(Cc3ccccc3)CC2)ccc1Br`, the inhibition (at 10 µM unless noted) is 16.7% (inactive).

Turning to `CN(CCO)c1ccc(/C=N/Nc2nncc3ccccc23)cc1`, where the note is “at 10 µM unless noted”, the inhibition was 3.8% (inactive).

As for `O=C(C(NS(=O)(=O)c1cccc2nsnc12)c1ccccc1)N1CCN(c2ccccn2)CC1` (stereo not given), the inhibition (at 10 µM unless noted) is 8.1% (inactive).

Regarding `O=C(O)C(NS(=O)(=O)c1cccc2nsnc12)c1ccccc1` (stereo not given), the inhibition (at 10 µM unless noted) was 15.5% (inactive).

In the case of `O=C(C(NS(=O)(=O)c1cccc2nsnc12)c1ccccc1)N1CCN(c2ccccc2)CC1` (stereo not given), the inhibition (at 10 µM unless noted) was 34.4% (active).
